In the supplement of paper PMC13380429:

System: Vero E6 infected with SARS-CoV-2
Assay: inhibition of SARS-CoV-2 cytopathic effect; higher = more antiviral protection, active = above 15
Settings: 48 h

Measured: inhibition of SARS-CoV-2 cytopathic effect

CCOC(=O)[C@H](CCc1ccccc1)N[C@H]1CCc2ccccc2N(CC(=O)O)C1=O [benazepril]
inactive: 1 nM 2.45% | 8.33 nM 4.14% | 100 nM 3.52% | 833.33 nM -1.12% | 10000 nM 1.56%

N[C@H]1CCN(O)C1=O
inactive: 1 nM -2.5% | 8.33 nM -0.335% | 100 nM -0.065% | 833.33 nM -1.54% | 10000 nM 0.17%

COc1cc(NC(=O)Nc2cccc(CNC(=O)O[C@H]3CCOC3)c2)ccc1-c1cnco1 [merimepodib]
inactive: 1 nM 0.31% | 8.33 nM 0.11% | 100 nM -0.15% | 833.33 nM 2.5% | 10000 nM 8.45%

Nc1nc(NC[C@H]2CC[C@H](CNS(=O)(=O)c3cccc4ccccc34)CC2)nc2ccccc12
inactive: 1 nM -0.54% | 8.33 nM -0.03% | 100 nM 0.19% | 833.33 nM -0.88%
active: 10000 nM 29.5%

O=C(CCN1CCN(C(=O)OCc2cc(Cl)cc(Cl)c2)CC1)c1ccc2[nH]c(=O)oc2c1
inactive: 1 nM 3.18% | 8.33 nM 5.29% | 100 nM 2.77% | 833.33 nM 4.56% | 10000 nM 1.71%

CS(=O)(=O)Nc1ccc([N+](=O)[O-])cc1Oc1ccccc1 [nimesulide]
inactive: 1 nM 0.43% | 8.33 nM -0.72% | 100 nM 1.12% | 833.33 nM 2.18% | 10000 nM 2.92%

Cc1cc2c(F)c(Oc3ncnn4cc(OC[C@@H](C)OC(=O)[C@H](C)N)c(C)c34)ccc2[nH]1 [brivanib-alaninate]
inactive: 1 nM -0.11% | 8.33 nM 4.65% | 100 nM 1.96% | 833.33 nM -0.19% | 10000 nM -7.17%

O=c1cc[nH]c(=S)[nH]1 [2-thiouracil]
inactive: 1 nM 3.22% | 8.33 nM 2.55% | 100 nM 2.51% | 833.33 nM 0.11% | 10000 nM -0.68%

Clc1ccc(C2(c3ccc(-c4cn[nH]c4)cc3)CCNCC2)cc1
inactive: 1 nM 1.57% | 8.33 nM -1.08% | 100 nM 1.96% | 833.33 nM -6.2% | 10000 nM -7.71%

Cc1ccc(-c2csc3ncnc(SCCC(=O)O)c23)cc1
inactive: 1 nM -0.23% | 8.33 nM 6.66% | 100 nM -1.26% | 833.33 nM 1.22% | 10000 nM 1.11%

COc1cc(OC)c(C(=O)CCCCN2CCC3(CC2)NC(=O)NC3=O)cc1NS(=O)(=O)c1ccc(C(F)(F)F)cc1
inactive: 1 nM 0.4% | 8.33 nM 0.2% | 100 nM -0.19% | 833.33 nM 0.81% | 10000 nM 0.94%

CCc1nc(C)ccc1O [emoxipin]
inactive: 1 nM 1.2% | 8.33 nM 3.95% | 100 nM 1.53% | 833.33 nM 0.68% | 10000 nM 1.33%

C/C1=C/C[C@@H](/C(C)=C/c2csc(C)n2)OC(=O)C[C@H](O)C(C)(C)C(=O)[C@H](C)[C@@H](O)[C@@H](C)CCC1 [epothilone-D]
inactive: 1 nM 2.13% | 8.33 nM -0.55% | 100 nM -1.83% | 833.33 nM -0.53% | 10000 nM -1.4%

O=C(NC1CCN(CCc2c[nH]c3ccccc23)CC1)c1ccccc1 [indoramin]
inactive: 1 nM 0.38% | 8.33 nM 1.24% | 100 nM 0.6% | 833.33 nM -1.28% | 10000 nM -4.57%

COc1ccccc1N1CCN(CCN2C(=O)CC3(CCCC3)CC2=O)CC1
inactive: 1 nM 0.12% | 8.33 nM 1.57% | 100 nM 2.97% | 833.33 nM 1.51% | 10000 nM 0.47%

CCCC(C)(COC(N)=O)COC(=O)NC(C)C (stereo not given)
inactive: 1 nM 1.17% | 8.33 nM 2.25% | 100 nM 2.38% | 833.33 nM 4.43% | 10000 nM 0.83%

COCCCN1CCC(NC(=O)c2cc(Cl)c(N)c3c2OCC3)CC1 [prucalopride]
inactive: 1 nM 0.43% | 8.33 nM 1.93% | 100 nM -0.24% | 833.33 nM 3.32% | 10000 nM 1.47%

CCOC(=O)Nc1nc2ccccc2[nH]1 [lobendazole]
inactive: 1 nM -9.74% | 8.33 nM -7.4% | 100 nM -4.73% | 833.33 nM -6.72% | 10000 nM -11.2%

COc1ccc2cc(CCC(C)=O)ccc2c1 [nabumetone]
inactive: 1 nM 0.72% | 8.33 nM 0.69% | 100 nM -4.19% | 833.33 nM -1.8% | 10000 nM -0.03%
